Laboratory results from PubChem BioAssay (Tox21).
Inconclusive results are not listed. A number with no mark means an inactive call. Calls of active or inactive are those of the source. The call rests on the fitted dose curve.

Target: 5-hydroxytryptamine receptor 2A (Homo sapiens) (UniProt P28223)
Assay: 5-hydroxytryptamine receptor 2A (HTR2A) small molecule antagonists, cell-based qHTS assay (AID 1963586); further: nearly all actives have a fitted effect of over 45% in size
Conditions: HTR2A-CHO cells, DOI-induced calcium flux, fluorescence; series mostly up to 61.5 µM; activity, negative = inhibition: at the top concentration
Method in brief: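 Antagonist-mode intracellular calcium assay: DOI (4 nM) added after 5 min compound pre-incubation at room temperature to dye-loaded HTR2A-CHO cells. Fluorescence followed for 3 min, sampled every second.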
On the % scale 0 is the no-effect control and ±100 the full control effect; potency means the concentration at half of the fitted maximal effect.

Sequence of 5-hydroxytryptamine receptor 2A (Homo sapiens) (P28223 whole entry, looked up): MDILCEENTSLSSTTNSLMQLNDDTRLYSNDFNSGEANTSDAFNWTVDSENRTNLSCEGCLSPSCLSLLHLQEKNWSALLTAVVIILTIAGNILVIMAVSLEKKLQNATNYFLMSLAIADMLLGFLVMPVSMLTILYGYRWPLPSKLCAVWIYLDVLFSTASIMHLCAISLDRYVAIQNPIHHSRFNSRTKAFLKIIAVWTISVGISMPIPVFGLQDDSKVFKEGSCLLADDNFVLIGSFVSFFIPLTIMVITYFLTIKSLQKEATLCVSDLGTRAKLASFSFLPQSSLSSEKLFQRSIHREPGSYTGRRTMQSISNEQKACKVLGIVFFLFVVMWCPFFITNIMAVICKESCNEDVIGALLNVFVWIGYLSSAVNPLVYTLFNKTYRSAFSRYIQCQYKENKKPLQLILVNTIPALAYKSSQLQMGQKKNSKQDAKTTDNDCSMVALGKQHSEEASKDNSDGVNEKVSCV

Structure (SMILES)	activity, negative = inhibition	Potency
CCOC(=O)C1=NN(c2ccccc2)C(=O)C1	3.4%	
C=C(C)CS(=O)(=O)O	5.06%	
O=C(Cl)c1c(Cl)cccc1Cl	73.2%	
Cc1ccc2c(c1)CCCN2	10.8%	
Cc1nc2ccc(CN(C)c3ccc(C(=O)N[C@@H](CCC(=O)O)C(=O)O)s3)cc2c(=O)[nH]1	3.12% [at 28.5 µM]	
CCCCCCCCCCCCCOC(=O)CCSCCC(=O)OCCCCCCCCCCCCC	1.85% [at 12.7 µM]	
O=C=NCC1CCCC(CN=C=O)C1 (stereo not given)	-8.3%	
OC/C=C/c1ccccc1	6.13%	
CC(C)=CC=O	-6.28%	
CC(=O)c1ccc(C)cc1	-5.04%	
CCCCCCCCCCCCOC(C)=O		2.11 µM (active)
CC1=C(C(=O)O)N2C(=O)[C@@H](NC(=O)[C@H](N)C3=CCC=CC3)[C@H]2SC1	15.5% [at 28.5 µM]	
Oc1cc2ccccc2c2ccccc12	-23.2%	
CC(C)(C)c1ccc(N)cc1	-1.24%	
O=C1CCC(=O)N1Cl	0.661%	
COc1ccc(CCO)cc1	31.2%	
CC(=O)OCC1=C(C(=O)O)N2C(=O)[C@@H](NC(=O)CSc3ccncc3)[C@H]2SC1	13.1% [at 28.5 µM]	
COC(=O)C(C)=O	-12.6%	
SC1CCCC1	2.02%	
CC(O)CC(C)O (stereo not given)	17.5%	

Structure (SMILES)	activity, negative = inhibition	Potency
CN1C(C)(C)CC(O)CC1(C)C	-19.5%	
CC(C)CCC(=O)CCC(C)C	-2.34%	
CCCCCCCCCCCCCCC	-1.12%	
Nc1ccc2cc(S(=O)(=O)O)cc(O)c2c1N=Nc1ccccc1C(F)(F)F	12.2%	
CO/N=C1\CN(c2nc3c(cc2F)c(=O)c(C(=O)O)cn3C2CC2)CC1CN (stereo not given)	54.4% [at 28.5 µM]	
C=C(C)C(=O)OCCOP(=O)(O)OCCOC(=O)C(=C)C	10.6%	
C=C(C)C(=O)OCCOCCOC(=O)C(=C)C	-7.85%	
CCCC(=O)O[C@]1(C(=O)COC(=O)CC)CC[C@H]2[C@@H]3CCC4=CC(=O)CC[C@]4(C)[C@H]3[C@@H](O)C[C@@]21C	-43.5% [at 12.7 µM]	
O=Cc1ccccc1Cl	-24.9%	
CC(C)=CCCC(C)CC(=O)O (stereo not given)	0.622%	
CC(C)(COC(=O)c1ccccc1)COC(=O)c1ccccc1	-0.106%	
CN(C)CCOC(=O)C(c1ccccc1)C1(O)CCCC1 (stereo not given)	3.04% [at 28.5 µM]	
CCCC(=O)O[C@]1(C(=O)CO)CC[C@H]2[C@@H]3CCC4=CC(=O)CC[C@]4(C)[C@H]3[C@@H](O)C[C@@]21C	52.9% [at 28.5 µM]	
CCCCCCCCCCCCCCCC(=O)OCC	-1.63%	
CC(O)CN (stereo not given)	-0.911%	
O=C(O)Cc1ccc(OCCNC[C@H](O)c2ccccc2)cc1	-1.08% [at 28.5 µM]	
O=C(O)c1c(Cl)ccc(Cl)c1Cl	1.88%	
CC(=O)c1ccc([N+](=O)[O-])cc1	8.61%	
CCCCCCOC(=O)CCCCCCCC(=O)OCCCCCC	4.29%	
Cc1ccccc1N=C(N)N=C(N)N	5.83%	
